In PubChem BioAssay AID504329 (Southern Research Specialized Biocontainment Screening …, 2011) one finds inhibition data, which are given here for 22 compounds.

Structures are written as SMILES. Hit rate of the full screen: of about 340,000 compounds, about 1,000 (0.29%) were called active. A selection follows. Entries with a potency or affinity are not part of this list. Unmarked numbers belong to inactive results. No stated cut-off is given here; in the data, inconclusive means inhibition above about 27% without an active follow-up result; inactive means below that.

A short description of the experiment: NS1A inhibition, H1N1 influenza, cell based functional assay (AID 504329). The settings on record: percent inhibition, at 12.5 µM, stronger effect = higher value.
In general, inhibition refers to the relative decrease from the control value, in per cent. Consider `Cc1cccc(NC(=S)NC2CC3CCCC(C2)N3CC(C)C)c1` (configuration not stated), for which the inhibition is -0.58%.
Then `COc1cccc(CN2CC(C(=O)N(C)Cc3ccnc4ccccc34)CCC2=O)c1` (configuration not stated), with -0.38%; and `COc1cc2cc(CN(CCCN3CCOCC3)C(=O)Nc3ccccc3F)c(=O)[nH]c2cc1OC`, with -7.1%; and `CCCCNC(=O)Cc1coc2ccc3ccccc3c12`, with -8.22%.
In the case of `CCC(C)[C@H](NS(=O)(=O)c1ccc(C)cc1)C(=O)N1CCC(C(=O)N[C@H](C(=O)O)c2ccccc2)CC1` (some centres not stated), the inhibition is -3.12%.
Then `COc1ccc2[nH]c3c(c2c1)CCN1C(=O)C(CC(=O)NCCCn2ccnc2)C[C@H](C(=O)N2CCOCC2)[C@@]31C` (some centres not stated), with -0.65%; and `COc1ccc(S(=O)(=O)N2CN3CCN(C3)C2)cc1OC`, with -1.61%.
Take `CC(=O)Nc1cccc(OCC(=O)NCCC2=CCCCC2)c1`: the inhibition was 5.18%.
On to `Cc1ccc(NC(=O)CSc2n[nH]c(-c3ccncc3)n2)cc1`, for which the inhibition is -14.5%.
Then `Cc1ccc(NC(=O)CSc2n[nH]c(-c3ccco3)n2)cc1`, with -7.19%.
Then `CCC(C)(C)C1CCc2[nH]nc(C(=O)NCCCNC(=O)OC(C)(C)C)c2C1` (configuration not stated), with 7.94%; and `Cc1ccccc1CN1CCN(CC(=O)NCc2ccccc2)CC1`, with -8.48%.
Consider `COc1ccc(C2CC(=O)Oc3c(C(CCN4CCN(c5ccccc5)CC4)c4ccc(N(C)C)cc4)c(OC)cc(OC)c32)cc1` (configuration not stated), for which the inhibition is 16.5%.
Next, `COc1cc(C2CC(=O)Oc3c(C(CCN4CCOCC4)c4ccc(N(C)C)cc4)c(OC)cc(OC)c32)cc(OC)c1OC` (configuration not stated): 19.5%; `COc1ccc(C(CCN2CCCC(C)C2)c2c(OC)cc(OC)c3c2OC(=O)CC3c2cc(OC)c(OC)c(OC)c2)cc1` (configuration not stated): -7.41%; `COc1ccc(C2CC(=O)Oc3c(C(CCN4CCOCC4)c4cc(OC)c(OC)c(OC)c4)c(OC)cc(OC)c32)cc1` (configuration not stated): -11.8%.
Then `COc1cc(C2CC(=O)Oc3c(C(CCN4CCN(c5ccccc5)CC4)c4ccc(N(C)C)cc4)c(OC)cc(OC)c32)cc(OC)c1OC` (configuration not stated), with 18%; and `COc1cc(C(CCN2CCOCC2)c2c(OC)cc(OC)c3c2OC(=O)CC3c2ccc(N(C)C)cc2)cc(OC)c1OC` (configuration not stated), with 13.9%; and `Cc1ccc(S(=O)(=O)NC(C)C(=O)Nc2ccc(C(N)=O)cc2)cc1` (configuration not stated), with 7.11%.
Then `CN1C(=O)/C(=C\c2ccncc2)SC1=Nc1ccccc1`, with 2.83%; and `CC(CCc1ccccc1)NC(=O)c1ccco1` (configuration not stated), with 18.9%; and `COc1ccc(N=c2oc3c(OC)cccc3cc2C(=O)NCc2ccco2)c(OC)c1`, with 10.4%.
